According to PubChem BioAssay (NCATS):
Inconclusive results are not listed. Active and inactive are the calls of the source. Calls follow the shape of the dose curve; as a rule, active = well fitted cell-killing curve with a large enough effect; inconclusive = small, poorly fitted or top-dose-only effect, or effect the other way; inactive = flat fitted curve, though single readings scatter.

Tested on: Es-2
Test: Primary qHTS to identify gynecologic anti-cancer compounds using libraries of approved drugs and bioactive compounds (AID 1345084); also: nearly all actives have a fitted effect of over 55% in size
Conditions: Gynecologic cancer cell panel viability, ATPlite luminescence, 48 h; series mostly up to 57.5 µM; activity change, negative = cytotoxicity: at the top concentration
Summary of the method: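 Cell viability after 48 h drug treatment, ATPlite luminescence readout; five doses.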
% is scaled to controls: 0 for no effect and ±100 for the full control effect.

Structure (SMILES)	activity change, negative = cytotoxicity
O=[N+]([O-])c1ccc([As](=O)(O)O)cc1	-1.63% (inactive)
COCCOCCO	2.87% [at 116 µM] (inactive)
CC(N[C@H]1C[C@H]1c1ccccc1)c1ccc2c(c1)OCCO2 (some centres not stated)	0.98% (inactive)
CC(C)(C)C(O)C(Oc1ccc(Cl)cc1)n1cncn1 (configuration not stated)	4.09% [at 116 µM] (inactive)
Cc1c(C(=O)Nc2cccc(C(F)(F)F)c2)cc(-c2ccccc2)n1CCCN1CCOCC1	-2.82% (inactive)
O=C1C(I)=CC(=C(c2cc(I)c(O)c(I)c2)c2ccccc2C(=O)O)C=C1I	11.8% (inactive)
CC(C)(C)NC[C@H](O)c1ccc(O)cc1Cl	5.61% (inactive)
